Screening data as filed in PubChem.
E coli growth-1 = E. coli V3065 growth inhibition, primary screen, counter-screen for AddAB inhibitor project, absorbance, OD600; 18 h; inhibition, % at 11.9 µM; hit rate 0.27% among 330,000; AID 449728, 2010;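 active means inhibition above the campaign's mean inhibition across all tested compounds plus 3 SD, cut at about 9.9% in these data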;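 further: uninfected addAB+ strain grown without phage in ampicillin broth; 0% = DMSO wells and 100% = ciprofloxacin 0.95 µg/ml wells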
AddAB inh = growth inhibition of E. coli expressing H. pylori AddAB, primary screen, AddAB inhibitor project, absorbance. AID 435030, 2010. hit rate 0.29% among 330,000. inhibition, % at 11.9 µM; in the data active means inhibition above about 12%;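 further: 0% = vehicle wells of infected cells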
Tat transport = E. coli Tat export inhibitors, primary screen, MC4100, TorA-mCherry reporter, fluorescence, single point | inhibition, % at 10 µM | hit rate 0.036% among 340,000 | AID 488895, 2010;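 active means mean replicate inhibition at least 50% and at least half of replicates individually reaching 50%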;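 further: exported cargo escapes ClpAP degradation while cytoplasmic cargo is degraded and loses fluorescence; 0% = median of neutral control wells and 100% = median of NaSCN control wells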
phage Ecoli inh = growth loss of phage-infected E. coli, primary screen, RecBCD inhibitor project, absorbance, with phage, HTS; inhibition, % at 11.9 µM; hit rate 0.26% among 360,000; AID 651602, 2012; in the data active means inhibition above about 11%
E coli growth-2 = E. coli growth inhibition, primary screen, OD600. Escherichia coli growth, 23 h; stronger effect = lower value. OD600 absorbance (no concentration beside the values). hit rate 0.21% among 330,000. AID 1053175, 2014;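 active means OD600 absorbance below the run mean of sample wells minus 3.6 SD, in any replicate, cut at about 0.56 in these data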
AddAB conf = growth loss of phage-infected E. coli expressing H. pylori AddAB, confirmation, AddAB inhibitor project, absorbance, E. coli V3065, T4 phage, triplicate; shares compounds with AddAB inh; OD; T4 phage with gene 2 nonsense mutations; inhibition, % at 11.9 µM; hit rate 64% among 880;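 active means mean inhibition above a set limit taken from the earlier primary screen, cut at about 13% in these data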;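 further: higher means less bacterial growth since AddAB block lets phage replicate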
RecBCD counter = growth loss of RecBCD+ E. coli with mutant T4 phage, counter-screen for AddAB inhibitor project, absorbance, V66 E. coli. OD growth. shares compounds with AddAB inh. hit rate 73% among 880. inhibition, % at 11.9 µM;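 active means mean inhibition above the mean of solvent-only control wells plus 3 SD, cut at about 4% in these data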;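 further: optical density read after an 18 h incubation at 37 °C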
Bact viability = bacterial viability inhibition counter-screen, confirmation, counter-screen for AddAB inhibitor project, absorbance; shares compounds with AddAB inh; absorbance (AddAB counterscreen); inhibition, % at 11.9 µM; hit rate 35% among 880; AID 488956, 2010; in the data active means inhibition above about 25%
RecBCD conf = growth loss of phage-infected RecBCD+ E. coli, confirmation, RecBCD inhibitor project, absorbance, E. coli V66, T4 gene 2 phage; inhibition, % at 11.9 µM; E. coli V66 + T4 2- phage, growth OD; hit rate 45% among 890; shares compounds with phage Ecoli inh;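 active means mean inhibition over triplicates exceeding the hit threshold derived in the original primary screen, cut at about 11% in these data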
Ecoli viability = E. coli viability inhibition, counter-screen for RecBCD inhibitor project, absorbance, high throughput | inhibition, % at 11.9 µM | AID 651983, 2013 | shares compounds with phage Ecoli inh | hit rate 29% among 890 | absorbance (OD) growth; in the data active means inhibition above about 20%;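 further: E. coli strain V66 grown with compound alone and no phage infection; 0% = bacteria with DMSO vehicle only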
AddAB phage OD = growth loss of phage-infected AddAB-carrying E. coli, confirmation, counter-screen for RecBCD inhibitor project, absorbance, E. coli V3065, T4 phage | shares compounds with phage Ecoli inh | E. coli expressing H. pylori AddAB + T4 phage, OD growth; gene 2 mutant T4, recBCD-deleted host | inhibition, % at 11.9 µM | hit rate 45% among 890;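 active means mean inhibition above the solvent-only control wells' mean plus 3 SD, cut at about 22% in these data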;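 further: higher means less bacterial growth from phage killing when AddAB is blocked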
Starred values were filed as active, the others as inactive; x = no result shown. In the library only some 0.51% were active in any assay of this set; here they are far more common.

SMILES | E coli growth-1 | AddAB inh | Tat transport | phage Ecoli inh | E coli growth-2 | AddAB conf | RecBCD counter | Bact viability | RecBCD conf | Ecoli viability | AddAB phage OD
Cc1nnsc1C(=O)NNc1ccc(Cl)cc1 | 0 | 0 | 3 | 0 | 0.67 | x | x | x | x | x | x
COc1c(N2C[C@@H]3CCCN[C@@H]3C2)c(F)cc2c(=O)c(C(=O)O)cn(C3CC3)c12 | 102* | 100* | 106* | 98* | x | 102* | 102* | 102* | 103* | 105* | 104*
O=C1c2ccccc2C2=Nc3ccccc3SC(c3ccc(Cl)cc3)C12 (stereo not given) | 36* | 25* | -57 | 22* | 0.66 | 39* | 30* | 52* | 18* | 16 | 42*
CNC(=S)N1CCN(c2c(F)cc3c(=O)c(C(=O)O)cn(C4CC4)c3c2OC)CC1C (stereo not given) | 99* | 101* | 73* | 100* | 0.045* | 100* | 101* | 99* | 101* | 103* | 103*
Cc1ccc(NC(=S)NCc2cccnc2)cc1 | 4 | 4 | -4 | 5 | 0.67 | x | x | x | x | x | x
O=C(Nc1nnc(-c2ccccc2)o1)c1ccc(Cl)cc1 | 7 | 13* | -13 | 24* | 0.33* | 33* | 27* | 21 | 18* | 20* | 20
Cc1cc(=O)[nH]c(N=N/C(=N/Nc2ccccc2C)c2ccccc2)n1 | 3 | 1 | 3 | 5 | x | x | x | x | x | x | x
CN(C)c1ccc(O)c2c1CC1CC3[C@@H](N(C)C)C(=O)C(C(N)=O)=C(O)[C@]3(O)C(=O)C1=C2O (stereo not given in full) | 102* | 99* | 149* | 99* | x | 99* | 98* | 100* | 93* | 103* | 103*
Cc1ccc(CNC(=O)c2ccc3c(=O)c(O)c(-c4ccc(C)cc4)[nH]c3c2)cc1 | 20* | 17* | 3 | 17* | 0.64 | 21* | 19* | 20 | 11* | 15 | 19
Nc1ncc(-c2ccc([N+](=O)[O-])cc2)cn1 | 38* | 39* | -3 | 38* | x | 44* | 37* | 48* | 35* | 41* | 51*
O=C(Nc1cccnc1)c1ccc([N+](=O)[O-])s1 | 69* | 99* | -4 | 17* | 0.07* | 100* | 18* | 47* | 8 | 11 | 86*
CCc1nnc(NS(=O)(=O)c2ccc(N=Cc3c(C)[nH]n(-c4cccc(Cl)c4)c3=O)cc2)s1 | 16* | 24* | -13 | 11* | 0.62 | 9 | 4.8* | 14 | 10 | 7 | 31*
O=C1C2C3C=CC(C4CC34)C2C(=O)N1N=Cc1ccc(-c2cccc([N+](=O)[O-])c2)o1 (stereo not given) | x | x | x | x | 0.72 | x | x | x | x | x | x
CN(C)c1ccc(O)c2c1CC1CC3[C@@H](N(C)C)C(=O)C(C(N)=O)C(=O)[C@]3(O)C(=O)C1C2=O (stereo not given in full) | 102* | 98* | 145* | 101* | x | 100* | 100* | 102* | 100* | 101* | 98*
O=C(Nc1ccc(Cl)c(Cl)c1)Nc1nccs1 | 2 | 0 | 1 | 4 | x | x | x | x | x | x | x
O=c1[nH]c(=O)n([C@H]2C[C@H](O)[C@@H](CO)O2)cc1C(F)(F)F | 9 | 13* | 16 | 11* | x | 40* | 9.6* | 13 | 17* | 13 | 26*
CCc1nnc(NS(=O)(=O)c2ccc(N=Cc3c(C)[nH]n(-c4ccc(C)c(C)c4)c3=O)cc2)s1 | 12* | 16* | -2 | 11* | x | 9 | 4.5* | 11 | 7 | 4 | 23*
Cc1cc(NC(=O)c2cc(C)on2)no1 | 0 | -1 | -15 | 1 | 0.72 | x | x | x | x | x | x
CC(C)c1ccc2c(c1)CC[C@H]1[C@](C)(CN)CCC[C@]21C | x | x | 3 | 4 | x | x | x | x | x | x | x
O=C(NCc1ccccc1)C(=O)NCC1OCCN1S(=O)(=O)c1cccs1 (stereo not given) | 0 | -1 | -5 | 2 | 0.68 | x | x | x | x | x | x
COC1C=COC2(C)Oc3c(C)c(O)c4c(O)c(c(CN5CCN(C)CC5)c(O)c4c3C2=O)NC(=O)C(C)=CC=CC(C)C(O)C(C)C(O)C(C)C(OC(C)=O)C1C (stereo not given) | x | x | 8 | 1 | x | x | x | x | x | x | x
CCn1nc(C(=O)O)c(=O)c2cc3c(cc21)OCO3 | 98* | 96* | 28 | 53* | 0.058* | 99* | 98* | 101* | 90* | 99* | 99*
COCCN=c1scc(-c2cccs2)n1/N=C/c1ccc(O)c(O)c1O | 12* | 15* | 13 | 15* | x | 14* | 11* | 12 | 8 | 8 | 12
COCCN=c1scc(-c2ccco2)n1/N=C/c1ccc(O)c(O)c1O | 5 | 9 | 12 | 9 | x | x | x | x | x | x | x
O=C(C1=CC(C2CCCCC2)CC(OCc2ccc(CO)cc2)O1)N1CCN(Cc2ccccc2)CC1 (stereo not given) | x | x | x | x | 0.68 | x | x | x | x | x | x
SMILES | E coli growth-1 | AddAB inh | Tat transport | phage Ecoli inh | E coli growth-2 | AddAB conf | RecBCD counter | Bact viability | RecBCD conf | Ecoli viability | AddAB phage OD
CN1CCN(C(c2ccc(Br)cc2)c2cc(Cl)c3cccnc3c2O)CC1 (stereo not given) | 23* | 22* | -8 | 13* | x | 11 | 11* | 5 | 2 | 4 | 3
COc1ccc(C=C(C#N)C(=O)C(C)(C)n2cncn2)cc1 | x | x | x | x | 0.71 | x | x | x | x | x | x
Cc1ncc(CO)c(C=NNC(=O)c2cc(O)c(O)c(O)c2)c1O | x | x | x | x | 0.62 | x | x | x | x | x | x
Cc1ccc(/C=N\NC(=O)c2ccc(Cn3cc(Br)c([N+](=O)[O-])n3)o2)o1 | 27* | 36* | 5 | 13* | x | 73* | 9.4* | 51* | 6 | 9 | 44*
COc1cc(C=NNC(C)=O)ccc1OC/C=C/c1ccccc1 | x | x | x | x | 0.72 | x | x | x | x | x | x
Cc1cccc2c1OCCC2=NNC(=O)COc1ccccc1 | x | x | x | x | 0.75 | x | x | x | x | x | x
CCCCC(=O)NC(c1ccc(C(C)C)cc1)c1ccc2cccnc2c1O (stereo not given) | 20* | 17* | -4 | 17* | 0.69 | 18* | 15* | 17 | 9 | 10 | 16
Cn1cc([N+](=O)[O-])c(C(=O)NN=Cc2ccccc2)n1 | x | x | x | x | 0.68 | x | x | x | x | x | x
CCN(CC)CCNS(=O)(=O)c1ccc(C(=O)NN)cc1 | 0 | 0 | -5 | 2 | 0.69 | x | x | x | x | x | x
